Laboratory results published in PubChem BioAssay (NCI).
Compounds without any hit were thinned out: in the full panel of roughly 83,000, 20% have a hit.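 Compound tested at a single concentration for 48 hours in 96-well plates; a percent growth value below 10 was scored as active.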 Values without a mark were called inactive. Activity calls are given as the source filed them.

Tests used:
Experiment in all cases: NCI-60 one-dose screen, 48 h (100 = growth as untreated, 0 = no growth, -100 = all killed)
Conditions in all cases: 10 µM unless noted
NCI-H23 lung = test system: NCI-H23 lung
NCI-H226 lung = test system: NCI-H226 lung
NCI-H322M lung = test system: NCI-H322M lung
HOP-62 NSCLC = test system: HOP-62 NSCLC
NCI-H460 lung = test system: NCI-H460 lung
HOP-92 NSCLC = test system: HOP-92 NSCLC
NCI-H522 lung = test system: NCI-H522 lung
A549/ATCC NSCLC = test system: A549/ATCC NSCLC
786-0 renal = test system: 786-0 renal
COLO 205 colon = test system: COLO 205 colon

Row | Structure (SMILES) | growth (NCI-H23 lung) [%] | growth (NCI-H226 lung) | growth (NCI-H322M lung) | growth (HOP-62 NSCLC) [%] | growth (NCI-H460 lung) | growth (HOP-92 NSCLC) | growth (NCI-H522 lung) | growth (A549/ATCC NSCLC) | growth (786-0 renal) | growth (COLO 205 colon)
1 | COc1cc(OC)c(C(=O)C(CN(C)C)CN(C)C)cc1OC | 96.5 | 108% | 108% | 84.7 | 109% | 40% | -73.7% (active) | 109% | 7.98% (active) | -85.4% (active)
2 | CC(C)N1C(=O)/C(=c2\sc3n(c2=O)C2C(NN=3)N(C)C(=O)N2C)c2ccccc21 (configuration not stated) | 74.6 | 83% | 91.6% | 74.7 | 62.2% | 42.9% | 33.9% | 50.8% | 62.7% | 91.1%
3 | CN(Cc1ccccc1)c1nc(Cl)c(C2CC(c3ccccc3)=NN2c2ccccc2)s1 (configuration not stated) | 88.3 | 89% | 97.6% | 84.5 | 101% | 86% | 77.8% | 85.7% | 93.9% | 105%
4 | C=C(C)[C@@H]1CC[C@]2(C(N)=O)CC[C@]3(C)[C@H](CC[C@@H]4[C@@]5(C)CC[C@H](OCCC#N)C(C)(C)[C@@H]5CC[C@]43C)[C@@H]12 | 91.3 | 84.1% | 73.3% | 95 | 79% | 78.1% | 77.5% | 74.6% | 94.8% | 86.1%
5 | CCOc1c(OC)cc2c(c1O)C(=O)N[C@@H]1[C@@H](O)[C@@H](O)[C@H](O)C[C@@H]21 | 107 | 99.8% | 103% | 98.6 | 112% | 85.2% | 92.3% | 94.7% | 102% | 115%
6 | O=C1/C(=C/c2ccc(O)c(O)c2)COc2ccc(-c3ccccc3)cc21 | 35.8 | 36.2% | 54.8% | 77.5 | 13.7% | 1.73% (active) | -67.2% (active) | 31.8% | 24.8% | 5.4% (active)
7 | CC1C(/C=N/NC(N)=S)C(C#N)(C#N)C1(C#N)C#N (configuration not stated) | 101 | 101% | 102% | 105 | 99.8% | 92.9% | 99.4% | 100% | 104% | 115%
8 | CN1C(=O)/C(=C2\SC(=Nc3ccccc3)N(Nc3ccccc3)C2=O)c2ccccc21 | 94.1 | 93.8% | 95.4% | 88.1 | 101% | 100% | 94.5% | 98.6% | 107% | 112%
9 | Cc1ccc(/C=C(\C#N)n2nnc3cc(F)c(F)cc32)cc1 | 27.1 | 47.6% | 4.87% (active) | 23.1 | 22% | -5.1% (active) | 1.39% (active) | 10.1% | -26.8% (active) | -27.9% (active)
10 | N=c1c(S(=O)(=O)c2ccccc2)cc2c(=O)n3ccccc3nc2n1CC1CCCO1 (configuration not stated) | 99.8 | 103% | 96.4% | 95 | 105% | 94.5% | 100% | 111% | 103% | 113%
11 | NC1(CO)COC(c2ccccc2)OC1 (configuration not stated) | 109 | 103% | 100% | 104 | 108% | 96.7% | 87.1% | 101% | 106% | 107%
12 | NC(N)=NS(=O)(=O)c1ccc(NC2=C(I)C(=O)c3ncccc3C2=O)cc1 | 89.9 | 86.7% | 109% | 111 | 103% | 115% | 81% | 106% | 110% | 112%
13 | N#Cc1c(Nc2ccc(N3CCOCC3)cc2)nc(SCC(=O)c2ccc(Br)cc2)nc1-c1ccccc1 | 98 | 108% | 97.7% | 92.6 | 114% | 99.7% | 96.2% | 97.3% | 101% | 107%
14 | O=C(CI)NC(=O)NC(=O)NCc1ccccc1 | 32.6 | -43.6% (active) | 86.4% | 85.9 | 102% | -17.4% (active) | -82% (active) | 92.9% | 23.9% | -41.4% (active)
15 | CCn1c(-c2cc3c([nH]c4ccccc43)c(-c3cccc(O)c3)n2)n[nH]c1=S | 68.4 | 75.9% | 73.2% | 18.3 | 47.1% | 12.7% | -10.6% (active) | 38% | 13.5% | 92.5%
16 | O=C(Nc1ncc(Cc2ccccc2)s1)c1ccc2c(c1)OCCCO2 | 29.1 | 46.2% | 45.4% |  | 15.2% | 58.7% | -4.73% (active) | 33.5% | 36.3% | 12%
17 | C=C(C)[C@@H]1CC[C@]2(C)[C@H](CC=C3[C@@H]4CC(C)(C)CC[C@]4(CO)CC[C@]32C)[C@@]1(C)CCCN | 68.7 | 95.9% | 54.6% |  | -93.2% (active) | 42.5% | -40.1% (active) | -71% (active) | 32.6% | -56.8% (active)
18 | CCOc1cccc(/C=N/NC(=O)c2cccc(Nc3ccnc(C(F)(F)F)c3)c2)c1O | 24.9 | 32.9% | 36.5% |  | 7.86% (active) | 51.3% | 40.4% | 38% | 2.63% (active) | 37%
